Results on 58 sequences are retold here after publication PMC10726135, “HNF4α isoforms regulate the circadian balance between carbohydrate and lipid metabolism in the liver”.

Over roughly 18,000 sequences, “log2 normalized intensity” has its median near 0.36; the highest 2% begin near 7.3. What follows is part of a selection rich in the highest values, with near analogues and random picks from the rest.

For the test, the target named is T1, HNF4alpha8 (COS-7 nuclear extract) (Homo sapiens, UniProt P41235-5 1-452).
T1 sequence: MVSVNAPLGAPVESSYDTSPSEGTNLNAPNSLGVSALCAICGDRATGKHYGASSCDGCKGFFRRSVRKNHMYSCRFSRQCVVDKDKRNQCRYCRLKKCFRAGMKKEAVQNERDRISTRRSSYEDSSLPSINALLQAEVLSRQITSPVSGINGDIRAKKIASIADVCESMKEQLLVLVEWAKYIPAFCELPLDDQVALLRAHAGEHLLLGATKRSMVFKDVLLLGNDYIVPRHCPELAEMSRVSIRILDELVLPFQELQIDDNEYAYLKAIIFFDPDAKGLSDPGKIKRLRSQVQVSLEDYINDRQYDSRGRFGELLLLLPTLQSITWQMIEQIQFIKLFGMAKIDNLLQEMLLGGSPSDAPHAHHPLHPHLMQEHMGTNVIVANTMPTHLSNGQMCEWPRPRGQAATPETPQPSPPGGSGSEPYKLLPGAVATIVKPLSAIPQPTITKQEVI
As to the kind of experiment: protein-binding microarray; COS-7 nuclear extract on double-stranded Agilent 4x180k PBM; binding buffer, salt, pH and temperature not given in the material; high values mean tight binding. As to conditions: chain copies: 2; label: 3' end of strand 1 on the slide; dsDNA, one strand shown. An outline of the steps:
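A human HNF4α isoform was expressed in COS-7 cells by transient CaPO4 transfection, and nuclear extracts were prepared. These were applied to a custom Agilent SurePrint G3 4x180k array carrying ~44,000 test sequences in quadruplicate as double-stranded ~60-nt oligonucleotides, and an Agilent G2565CA scanner imaged bound HNF4α at 2-µm resolution. The background-corrected, normalized gProcessedSignal from Agilent software was used as the binding signal.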
“GAATCTACAGAATTCTCATGGAGGACTTTGGCCTAGGGAGATTAGAGTATCGGTCGA”: the binding signal is 3.31 log2 normalized intensity.

In the case of “GCCACCCTCTGGCCACCAGTTATTCATGTCGCCTAGGGAGATTAGAGTATCGGTCGA”, the binding signal came out at 0.887 log2 normalized intensity. “ATAAGGGGCAGCAAACCTACCTGAACTTTGGCCTAGGGAGATTAGAGTATCGGTCGA”: the binding signal was 3.58 log2 normalized intensity. Next, “GGTGAGTCTTTGCCCCTGGACTTTGAATTTGCCTAGGGAGATTAGAGTATCGGTCGA”: 5.75 log2 normalized intensity; “ATCCACCCATCCAAAGGTCAGCAATCTCAAGCCTAGGGAGATTAGAGTATCGGTCGA”: 3.45 log2 normalized intensity. As for “CATCGGACTTTGATCTGCCACATACCTTTAGCCTAGGGAGATTAGAGTATCGGTCGA”, the binding signal is 5.04 log2 normalized intensity.

In the case of “TTGCCATGACCTTTGAAGCCCAGAACACTCGCCTAGGGAGATTAGAGTATCGGTCGA”, the binding signal was found to be 4.51 log2 normalized intensity. For the sequence “GGAGGAGACTTTGACCTCTGCTAGGTTTGGGCCTAGGGAGATTAGAGTATCGGTCGA”, the binding signal is 5.5 log2 normalized intensity.

As for “AGCTTGCTCTCACCAGCTTCTTCTCTTTGAGCCTAGGGAGATTAGAGTATCGGTCGA”, the binding signal is -0.143 log2 normalized intensity.

As to “ACACAAACTATGACCTTTGAAACTTACATTGCCTAGGGAGATTAGAGTATCGGTCGA”, the binding signal is 6.68 log2 normalized intensity. The value for “ACTGAATGTGACCTTTTGGACCACAGAGTGGCCTAGGGAGATTAGAGTATCGGTCGA” was 5.97 log2 normalized intensity. Next, “CGGACTTTGTCCTTTGATTTTTTAAAGTAAGCCTAGGGAGATTAGAGTATCGGTCGA”: 5.37 log2 normalized intensity; “GATGTTGGGAGGAGTGGACTTTGATCTCAGGCCTAGGGAGATTAGAGTATCGGTCGA”: 9.38 log2 normalized intensity; “TTCCCTAAGATTCTGGTCAAAGGTCAATGAGCCTAGGGAGATTAGAGTATCGGTCGA”: 8.22 log2 normalized intensity. With “TCACCATATCCCTGAGAGGCCAGTTTGACCGCCTAGGGAGATTAGAGTATCGGTCGA”, the binding signal stood at 3.28 log2 normalized intensity. Next, “TATTTAGACTCAGCATGTCTTCTGACCTTTGCCTAGGGAGATTAGAGTATCGGTCGA”: 7.33 log2 normalized intensity. With “TTCCTGAAGATCGCAGACTTTGGACTCTGCGCCTAGGGAGATTAGAGTATCGGTCGA”, the binding signal came to 8.57 log2 normalized intensity. Next, “CATGACCTTTGGACTGTGACCCCACCTCTCGCCTAGGGAGATTAGAGTATCGGTCGA”: 7.69 log2 normalized intensity.

As to “ATTACCAATGAGAAACCTCAAAGGTTAGGGGCCTAGGGAGATTAGAGTATCGGTCGA”, the binding signal is 0.852 log2 normalized intensity.

With “TGAAAGTTCTCTGGGCTTTTTGATCTTGTCGCCTAGGGAGATTAGAGTATCGGTCGA”, the binding signal is 1.25 log2 normalized intensity.

On to “TGCATGGATTTCTCAGTTGAGGAATGGGTAGCCTAGGGAGATTAGAGTATCGGTCGA”, for which the binding signal came out at 0.827 log2 normalized intensity. Next, “GGTCTGTTTGTGAAACAGTGGGCAATATGAGCCTAGGGAGATTAGAGTATCGGTCGA”: 1.18 log2 normalized intensity; “CAAATAACATTCCTAACATTCTTCCTCACAGCCTAGGGAGATTAGAGTATCGGTCGA”: -0.982 log2 normalized intensity; “AATACTTGCCTAAGGTCAATGTCCTTTTTCGCCTAGGGAGATTAGAGTATCGGTCGA”: 4.53 log2 normalized intensity. On to “TCCTGCCTTGGAGAAGTGAACTTTGCCCTCGCCTAGGGAGATTAGAGTATCGGTCGA”, for which the binding signal was found to be 10.7 log2 normalized intensity. “ACTGCTCCAGTGGACATTGGCCCTTTGACCGCCTAGGGAGATTAGAGTATCGGTCGA”: the binding signal is 6.76 log2 normalized intensity. For “AAGCAAACAAAACACGGACTTTGAAGCTCCGCCTAGGGAGATTAGAGTATCGGTCGA”, the binding signal stood at 3 log2 normalized intensity. The value for “ACTGATCTCTGGCTTGATCCCTGAACTTTGGCCTAGGGAGATTAGAGTATCGGTCGA” was 4.37 log2 normalized intensity; that for “GTTATCTAATGGAGAGGATGGGGACAAAGGGCCTAGGGAGATTAGAGTATCGGTCGA” was 2.55 log2 normalized intensity; that for “GACCTTTATATGTCCACCTTATCTAATGCCGCCTAGGGAGATTAGAGTATCGGTCGA” was 2.22 log2 normalized intensity. In the case of “TATCAGCTTTGAGACACCTGGCCAAGTACAGCCTAGGGAGATTAGAGTATCGGTCGA”, the binding signal amounted to -0.899 log2 normalized intensity.

“TCTCTGGGTCAAAGGTCATCGCACCGGCAGGCCTAGGGAGATTAGAGTATCGGTCGA”: the binding signal was 7.54 log2 normalized intensity. Take “CACAGTGTTATTTGCTGAGGTGGGGGAGGTGCCTAGGGAGATTAGAGTATCGGTCGA”: the binding signal is 0.772 log2 normalized intensity. The value for “TAAGACTAACCTTTGACCATCCACGGATGCGCCTAGGGAGATTAGAGTATCGGTCGA” was 5.5 log2 normalized intensity; that for “GTGTGACCTTTGCCTTCTTGACATCTCTCTGCCTAGGGAGATTAGAGTATCGGTCGA” was 5.21 log2 normalized intensity. The value for “TATGCTTTTATTTAACTTCTGGGGGCAAGGGCCTAGGGAGATTAGAGTATCGGTCGA” was 2 log2 normalized intensity. Next, “ATGCTATCTCCCAGTTCTTTTGACCTTTGCGCCTAGGGAGATTAGAGTATCGGTCGA”: 8.5 log2 normalized intensity; “GTGAACCTTTGTCCCGTTATGGCACCAAGAGCCTAGGGAGATTAGAGTATCGGTCGA”: 1.55 log2 normalized intensity; “AGCATGGAGAAAATTCTGGACCTTCTTATCGCCTAGGGAGATTAGAGTATCGGTCGA”: 1.59 log2 normalized intensity.

For the sequence “GTTTGCATTTTAACCTTTGGCTGGTAGAGCGCCTAGGGAGATTAGAGTATCGGTCGA”, the binding signal amounted to 4.17 log2 normalized intensity. Take “CTGAATCTCCCAGTGCTTTGATCTTCAACTGCCTAGGGAGATTAGAGTATCGGTCGA”: the binding signal worked out at 0.419 log2 normalized intensity. Next, “CTGTACACTTACAAGTGTACAAAGGTCACTGCCTAGGGAGATTAGAGTATCGGTCGA”: 8.53 log2 normalized intensity; “TTCTGATCTTTGACCTCTCCAGGGTCCTTGGCCTAGGGAGATTAGAGTATCGGTCGA”: 5.35 log2 normalized intensity.

Turning to “GGGGAGGTGGGAAAAGAAATGTAGTGACAGGCCTAGGGAGATTAGAGTATCGGTCGA”, the binding signal came to -0.392 log2 normalized intensity. In the case of “ATTAGCTTCTGTTCAGGAGTTGTCTGTCCAGCCTAGGGAGATTAGAGTATCGGTCGA”, the binding signal came to 1.39 log2 normalized intensity. Take “CTCCTGGACTTTGGTCTCATGGGCCTAAACGCCTAGGGAGATTAGAGTATCGGTCGA”: the binding signal is 5.27 log2 normalized intensity. Next, “GGGTGGGGTGCTGCCTTTCCTGTGACTTTTGCCTAGGGAGATTAGAGTATCGGTCGA”: 2.09 log2 normalized intensity. On to “TACGTGACCTACTTAGTCTCCAGCCCCCAGGCCTAGGGAGATTAGAGTATCGGTCGA”, for which the binding signal was 4.08 log2 normalized intensity. “CCTAGGTGCTGAAGATGCAACAGTGACCCAGCCTAGGGAGATTAGAGTATCGGTCGA”: the binding signal was 3.1 log2 normalized intensity. Take “TTTAGGCAGTTTTTGATCAAGGAGGACTTTGCCTAGGGAGATTAGAGTATCGGTCGA”: the binding signal is 4.55 log2 normalized intensity. With “CAGGTGGGAGGGGTGGACTTTGGCTTTTCCGCCTAGGGAGATTAGAGTATCGGTCGA”, the binding signal worked out at 6.31 log2 normalized intensity. Next, “GTGGTCCTAAAATTGACCTTTGATCACTCAGCCTAGGGAGATTAGAGTATCGGTCGA”: 10.2 log2 normalized intensity; “CCTGAAGGGTGTTGTGGAATGTGCTTGGACGCCTAGGGAGATTAGAGTATCGGTCGA”: 2.16 log2 normalized intensity; “GGACTTGGTAAAGTCAATAATCTAGAAACCGCCTAGGGAGATTAGAGTATCGGTCGA”: 0.338 log2 normalized intensity. The value for “ATGACCTCTTTTAGTAACTGACTTTAACTTGCCTAGGGAGATTAGAGTATCGGTCGA” was 1.03 log2 normalized intensity; that for “TAGGGCCTTGCTATGGAGTGGACTTTGGCTGCCTAGGGAGATTAGAGTATCGGTCGA” was 7.22 log2 normalized intensity; that for “ATCTCCCAGTTCTTTTGACCTTTGCCTCATGCCTAGGGAGATTAGAGTATCGGTCGA” was 8.61 log2 normalized intensity. Turning to “AAAGGTCATCGCACCGGCAGGGGAGAACTTGCCTAGGGAGATTAGAGTATCGGTCGA”, the binding signal is 1.24 log2 normalized intensity.
